System: PIM3
Conditions: concentration: 1 μM, replicates: in singlicate; n = 1
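Further: KINOMEscan kinase panel screen.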

| SMILES | %Inh [%] |
| --- | --- |
| O=C(Nc1cccc(-c2nn3ccccc3c2-c2ccnc(Nc3cccc(C(F)(F)F)c3)n2)c1)c1c(F)cccc1F [GSK292658] | 0 |
| Nc1n[nH]c2cnc(-c3ccccc3)cc12 [SB-642124] | 13 |
| CN(c1ccc(NC(=O)Nc2cc(C(F)(F)F)ccc2F)cc1)c1ccnc(Nc2ccc(S(N)(=O)=O)cc2)n1 [GW809893] | 0 |
| Clc1ccc(-c2nn3ncccc3c2-c2ccnc(Nc3ccc4c(c3)OCCO4)n2)cc1 [GW829116] | 0 |
| Cn1cc(-c2[nH]c3cc(NC(=O)[C@H](N)C4CCCCC4)cc4c3c2C=NNC4=O)cn1 | 46 |
